Among the data in PubChem BioAssay (NCI) are growth inhibition values, retold here.

Where “and” joins values, the source holds several entries; their conditions need not be identical. Equal entries are not always repeated. About 79,000 compounds went through this panel and 15% of them were active in at least one assay; those are over-represented in the sample as a whole. A number with no mark means an inactive call. Calls of active or inactive are those of the source. No stated cut-off is given here; in the data, active means growth inhibition above about 70%; inactive means the rest.

A short description of assay [1]: NCI Yeast Anticancer Drug Screen. Data for the rad50 strain (AID 155).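 Further: 0% = growth of vehicle-only cultures of the same strain.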 As to conditions: S. cerevisiae rad50 strain growth inhibition; at 50.0 µM; hits give high values. Summed up:
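A DNA repair-deficient yeast mutant serves as the test organism; compound-induced growth inhibition is calculated against vehicle-treated cells.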

Assay [2] can be described thus: NCI Yeast Anticancer Drug Screen. Data for the mec2-1 strain (AID 157). To be noted: S. cerevisiae mec2-1 strain, at 50.0 µM, hits give high values. Summed up: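 Mutant yeast (mec2-1) grown with compound; growth inhibition relative to vehicle control reported.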
Assay [3] is described as follows: NCI Yeast Anticancer Drug Screen. Data for the sgs1 mgt1 strain (AID 161).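 Further: 0% = growth of cultures given vehicle only.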 As to conditions: S. cerevisiae sgs1 mgt1 strain, at 50.0 µM, hits give high values. In short, it runs like this: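 Yeast cells carrying a defined DNA-repair defect were exposed to test compounds. Growth inhibition was measured relative to vehicle-treated controls.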
The nature of assay [4]: NCI Yeast Anticancer Drug Screen. Data for the cln2 rad14 strain (AID 165).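 Further: 0% = growth equal to vehicle treated cultures.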 To be noted: S. cerevisiae cln2 rad14 strain, at 50.0 µM, hits give high values. In short, it runs like this:
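Readout is yeast growth inhibition versus vehicle-treated controls, using a strain with cln2 and rad14 alterations exposed to compound.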

Assay [5] can be described thus: NCI Yeast Anticancer Drug Screen. Data for the bub3 strain (AID 167). As to conditions: S. cerevisiae bub3 mutant strain, at 50.0 µM, hits give high values. In short, it runs like this:
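Inhibition values come from growth of compound-treated mutant yeast normalised to vehicle-treated controls.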

The nature of assay [6]: NCI Yeast Anticancer Drug Screen. Data for the mlh1 rad18 strain (AID 175). As to conditions: S. cerevisiae mlh1 rad18 strain growth inhibition; at 50.0 µM; hits give high values. Summed up: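 Genetically defined yeast (DNA repair-deficient) exposed to compounds; growth inhibition determined relative to vehicle.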

In the case of `C/C(=N\N(C)C)C(CN1CCCCC1)C(c1ccccc1)c1c(O)c2ccccc2oc1=O` (stereo not given), the growth inhibition in assay [1] is -1.35%; in assay [2] it was -30.2%; in assay [3] it was -6.15%; in assay [4], 4.8%; in assay [5], 30.1%; in assay [6], -9%.

For the compound `CCOC(OC1=C(C#N)CCCC1)C(CC)[Se]c1ccccc1` (stereo not given), the growth inhibition in assay [1] is 62.6%; in assay [2] it was 21.3%; in assay [3], 50.8%; in assay [4], 52%; in assay [5], 44.1%; in assay [6], 57.8%.

For the compound `CC1c2[nH]c3ccccc3c2CCN1C` (stereo not given), the growth inhibition was 4.2% in assay [1]; -21.7% in assay [2]; 7.8% in assay [3]; 13.5% in assay [4]; -6.95% in assay [5]; 12.3% in assay [6].

On to `COC(=O)[C@H]1[C@@H](O)[C@@]2(O)c3c(OC)cc(OC)cc3O[C@@]2(c2ccc3c(c2)OCO3)[C@@H]1c1ccccc1`, for which the growth inhibition in assay [1] was 89% (active); in assay [2], 92.5% (active); in assay [3] it was 91% (active); in assay [4], 90.2% (active); in assay [5], 88.2% (active); in assay [6], 92.2% (active).

Take `CCC(CO)N=Cc1ccccc1O.CCC(CO)N=Cc1ccccc1O.[Ni]` (stereo not given): the growth inhibition in assay [1] is 40%; in assay [2] it was 1.3%; in assay [3], 31.9%; in assay [4], -44.1%; in assay [5], 8.7%; in assay [6] it was 25.5%.

Take `C/C=C(\CC)C1(C(C)C)C(=O)NC(=O)NC1=O`: the growth inhibition in assay [1] is 12.2%; in assay [2] it was -1.35%; in assay [3] it was -6.3%; in assay [4] it was -33.9%; in assay [5] it was 2%; in assay [6], 10.4%.

Consider `CC(C)OC(=S)S.[Cu+2]`, for which the growth inhibition was -7% in assay [1]; -6.7% in assay [2]; -2.4% in assay [3]; -31.6% in assay [4]; -15.2% in assay [5]; 2.4% in assay [6].

For `CC12CCC(OC3OC(CO)C(OC4OC(CO)C(O)C(O)C4O)C(O)C3O)CC1CCC1C2CCC2(C)C(C3=CC(=O)OC3)CCC12O` (stereo not given), the growth inhibition in assay [1] is 15.8%; in assay [2], -3.95%; in assay [3], -14.2%; in assay [4], -7.95%; in assay [5], 13.6%; in assay [6] it was 6.85%.

On to `CC1(O)CCC(O)CC1CC(=O)O` (stereo not given), for which the growth inhibition in assay [1] was 11.8%; in assay [2], 8.5%; in assay [3], 9.45%; in assay [4] it was 22.1%; in assay [5], -0.15%; in assay [6] it was 11.4%.

As to `C#CCC1(OC(N)=O)CCCCC1`, the growth inhibition in assay [1] was 19.2%; in assay [2], 14.8%; in assay [3], -1.35%; in assay [4], -38.2%; in assay [5], 3.65%; in assay [6] it was -16.6%.

For the compound `c1ccc2c(c1)CC1OCN3CN(COC4Cc5ccccc5CC43)C1C2` (stereo not given), the growth inhibition in assay [1] was 0.75%; in assay [2] it was -4.7%; in assay [3], 1.2%; in assay [4], -5.9%; in assay [5] it was -1.45%; in assay [6], -7.15%.

For the compound `O=C(O)c1ccccc1S`, the growth inhibition in assay [1] was 7.1% and 0.05%; in assay [2], -7.6% and -15.2%; in assay [3], 9.95% and -8.35%; in assay [4], 18.9% and -22.2%; in assay [5], -1.75% and 5.25%; in assay [6], 2.75% and 11.5%.

As to `Cc1c(Cl)cccc1NC(=O)C(=O)C1C(=O)NC(=O)NC1=O`, the growth inhibition is -10.8% in assay [1]; -10.8% in assay [2]; -13.8% in assay [3]; -6% in assay [4]; -17.8% in assay [5]; -17.9% in assay [6].

For `CCC(=O)C(c1ccccc1)(c1ccccc1)C(C)CN1CCCCCCC1` (stereo not given), the growth inhibition in assay [1] is 30.3%; in assay [2], 12.1%; in assay [3] it was 10.8%; in assay [4], 1.9%; in assay [5], 10.8%; in assay [6], 35.4%.

On to `COP(=O)(OC)C(=O)c1ccc(C)cc1`, for which the growth inhibition was 14.7% in assay [1]; -6.05% in assay [2]; 1.55% in assay [3]; -36.8% in assay [4]; 15.9% in assay [5]; -7% in assay [6].

As to `COc1cc(C2c3cc4c(cc3OC(NNS(=O)(=O)c3ccc(C)cc3)C2C)OCO4)cc(OC)c1O` (stereo not given), the growth inhibition in assay [1] was -3.5%; in assay [2], -7.8%; in assay [3] it was -15.8%; in assay [4] it was 0.15%; in assay [5], -12.5%; in assay [6], 1.6%.

Regarding `O=[N+]([O-])c1cc(-c2ccc([As](=O)(O)O)cc2)ccc1[As](=O)(O)O`, the growth inhibition in assay [1] was 2.5%; in assay [2] it was 4.4%; in assay [3], -40%; in assay [4] it was 9.5%; in assay [5] it was -22%; in assay [6], -4.15%.

For `CC(=O)C(C(C)=O)C(C)=O.CC(=O)C(C(C)=O)C(C)=O.CC(=O)C(C(C)=O)C(C)=O.[Cr]`, the growth inhibition was 25.2% in assay [1]; 2.8% in assay [2]; 11.2% in assay [3]; 7.25% in assay [4]; -3.6% in assay [5]; 5.25% in assay [6].

For the compound `C[N+](C)(C)NP(=O)(N[N+](C)(C)C)c1ccccc1`, the growth inhibition is 3.2% in assay [1]; -8.15% in assay [2]; -19.3% in assay [3]; 11.6% in assay [4]; 1.95% in assay [5]; -11.1% in assay [6].

In the case of `Cn1c(O)c(C=N)c(=O)n(C)c1=O`, the growth inhibition is 15.1% in assay [1]; 5.4% in assay [2]; -2.6% in assay [3]; 7.45% in assay [4]; 0.8% in assay [5]; 4.7% in assay [6].
